Measurements published in PubChem BioAssay (NCATS).
Results filed as inconclusive are left out. The source made the active and inactive calls. Calls come from the whole dose curve; as a rule, active = well fitted cell-killing curve with a large enough effect; inconclusive = small, poorly fitted or top-dose-only effect, or effect the other way; inactive = flat fitted curve, though single readings scatter.

Assays:
Test in all cases: Primary qHTS to identify gynecologic anti-cancer compounds using libraries of approved drugs and bioactive compounds (AID 1345084); note: nearly all actives have a fitted effect of over 55% in size
[1] = test system: C33A; conditions: Gynecologic cancer cell panel viability, ATPlite luminescence, 48 h; series mostly up to 57.5 µM
Summary of the method: (§1)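 Cell viability after 48 h drug treatment, ATPlite luminescence readout; five doses.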

[2] = test system: CAOV3; conditions: Gynecologic cancer cell panel viability, ATPlite luminescence, 48 h; series mostly up to 57.5 µM
Summary of the method: as §1

[3] = test system: CASKI; conditions: Gynecologic cancer cell panel viability, ATPlite luminescence, 48 h; series mostly up to 57.5 µM
Summary of the method: as §1

[4] = test system: Es-2; conditions: Gynecologic cancer cell panel viability, ATPlite luminescence, 48 h; series mostly up to 57.5 µM
Summary of the method: as §1

[5] = test system: HeLa; conditions: Gynecologic cancer cell panel viability, ATPlite luminescence, 48 h; series mostly up to 57.5 µM
Summary of the method: as §1

[6] = test system: Hek293T; conditions: Gynecologic cancer cell panel viability, ATPlite luminescence, 48 h, control line for the selectivity index; series mostly up to 57.5 µM
Summary of the method: as §1

[7] = test system: JEG-3; conditions: Gynecologic cancer cell panel viability, ATPlite luminescence, 48 h; series mostly up to 57.5 µM
Summary of the method: as §1

[8] = test system: OV90; conditions: Gynecologic cancer cell panel viability, ATPlite luminescence, 48 h; series mostly up to 57.5 µM
Summary of the method: as §1

[9] = test system: PA-1; conditions: Gynecologic cancer cell panel viability, ATPlite luminescence, 48 h; series mostly up to 57.5 µM
Summary of the method: as §1

[10] = test system: SKOV3; conditions: Gynecologic cancer cell panel viability, ATPlite luminescence, 48 h; series mostly up to 57.5 µM
Summary of the method: as §1

[11] = test system: Tov-21-G; conditions: Gynecologic cancer cell panel viability, ATPlite luminescence, 48 h; series mostly up to 57.5 µM
Summary of the method: as §1

[12] = test system: Tov112D; conditions: Gynecologic cancer cell panel viability, ATPlite luminescence, 48 h; series mostly up to 57.5 µM
Summary of the method: as §1
% is set by controls: 0 for no effect and ±100 for the full control effect.

C=CC(C)(O)C(O)CC1C(C)(O)C(O)C(O)C2C(C)(C)CCCC21C (centres undefined)
inactive: Potency [1] | Potency [2] | Potency [3] | Potency [4] | Potency [5] | Potency [6] | Potency [7] | Potency [8] | Potency [9] | Potency [10] | Potency [11] | Potency [12]

Cc1nc2sc(C(=O)NCc3ccncc3)c(N)c2c(C)c1Cl
inactive: Potency [1] | Potency [2] | Potency [3] | Potency [4] | Potency [5] | Potency [6] | Potency [7] | Potency [8] | Potency [9] | Potency [10] | Potency [11] | Potency [12]

COc1cc(C(=O)O)ccc1OC1OC(CO)C(O)C(O)C1O (centres undefined)
inactive: Potency [1] | Potency [2] | Potency [3] | Potency [4] | Potency [5] | Potency [6] | Potency [7] | Potency [8] | Potency [9] | Potency [10] | Potency [11] | Potency [12]

CC1OC(OC2C(C)OC(OC3C(OC(=O)C45CCC(C)(C)CC4C4=CCC6C7(C)CCC(OC8OC(C(=O)O)C(O)C(O)C8OC8OC(CO)C(O)C(OC9OC(C)C(O)C(O)C9O)C8O)C(C)(CO)C7CCC6(C)C4(C)CC5)OC(CO)C(O)C3O)C(O)C2O)C(O)C(O)C1O (centres undefined)
inactive: activity change, negative = cytotoxicity [1] 1.01% [at 6.55 µM] | activity change, negative = cytotoxicity [2] 6.9% [at 6.55 µM] | activity change, negative = cytotoxicity [3] 16.9% [at 6.55 µM] | activity change, negative = cytotoxicity [4] 0.662% [at 6.55 µM] | activity change, negative = cytotoxicity [5] 5.48% [at 6.55 µM] | activity change, negative = cytotoxicity [6] -2.51% [at 6.55 µM] | activity change, negative = cytotoxicity [7] 4.23% [at 6.55 µM] | activity change, negative = cytotoxicity [8] 11.5% [at 6.55 µM] | activity change, negative = cytotoxicity [9] 0.842% [at 6.55 µM] | activity change, negative = cytotoxicity [10] 0% [at 6.55 µM] | activity change, negative = cytotoxicity [11] 2.91% [at 6.55 µM] | activity change, negative = cytotoxicity [12] 13.7% [at 6.55 µM]

CN[C@@H]1[C@H](O[C@H]2[C@H](O[C@@H]3[C@@H](O)[C@H](O)[C@@H](N=C(N)N)[C@H](O)[C@H]3N=C(N)N)O[C@@H](C)[C@]2(O)C=O)O[C@@H](CO)[C@H](O)[C@H]1O
inactive: Potency [1] | Potency [2] | Potency [3] | Potency [4] | Potency [5] | Potency [6] | Potency [7] | Potency [8] | Potency [9] | Potency [10] | Potency [11] | Potency [12]

CCCC(=O)C1CCN(c2ncnc3c2CN(C(=O)c2ccc(-c4ccccc4)cc2)CC3)CC1
inactive: Potency [1] | Potency [2] | Potency [3] | Potency [4] | Potency [5] | Potency [6] | Potency [7] | Potency [8] | Potency [9] | Potency [10] | Potency [11] | Potency [12]

O=C(O)/C=C/c1ccc(O)c(O[C@@H]2O[C@H](CO)[C@@H](O)[C@H](O)[C@H]2O)c1
inactive: Potency [1] | Potency [2] | Potency [3] | Potency [4] | Potency [5] | Potency [6] | Potency [7] | Potency [8] | Potency [9] | Potency [10] | Potency [11] | Potency [12]

Cc1cc(=O)oc2c(C=O)c(O)ccc12
inactive: Potency [1] | Potency [2] | Potency [3] | Potency [4] | Potency [5] | Potency [6] | Potency [7] | Potency [8] | Potency [9] | Potency [10] | Potency [11] | Potency [12]

CC(C)C(NC(=O)c1ccc2ccccc2n1)C(=O)NC(CC(=O)O)C(=O)COc1c(F)cccc1F (centres undefined)
inactive: Potency [1] | Potency [2] | Potency [3] | Potency [4] | Potency [5] | Potency [6] | Potency [7] | Potency [8] | Potency [9] | Potency [10] | Potency [11] | Potency [12]

Nc1ncnc2c([C@@H]3N[C@H](CO)[C@@H](O)[C@H]3O)c[nH]c12
inactive: Potency [1] | Potency [2] | Potency [3] | Potency [4] | Potency [5] | Potency [6] | Potency [7] | Potency [8] | Potency [9] | Potency [10] | Potency [11] | Potency [12]

C=CC(C)(O)CC/C=C(\C)C(=O)OC1C(O)C(CO)OC(OC(=O)C23CCC(C)(C)CC2C2=CCC4C5(C)CCC(OC6OC(COC7OCC(OC(C)=O)C(O)C7OC7OC(COC(C)=O)C(O)C(O)C7O)C(O)C(O)C6O)C(C)(C)C5CCC4(C)C2(C)C(O)C3O)C1OC1OCC(OC2OCC(O)C(OC3OCC(O)C(O)C3O)C2O)C(O)C1O (centres undefined)
inactive: activity change, negative = cytotoxicity [1] 7.05% [at 6.55 µM] | activity change, negative = cytotoxicity [2] -2.2% [at 6.55 µM] | activity change, negative = cytotoxicity [3] -3.55% [at 6.55 µM] | activity change, negative = cytotoxicity [4] 1.1% [at 6.55 µM] | activity change, negative = cytotoxicity [5] 16.6% [at 6.55 µM] | activity change, negative = cytotoxicity [6] 1.48% [at 6.55 µM] | activity change, negative = cytotoxicity [7] -3.21% [at 6.55 µM] | activity change, negative = cytotoxicity [8] -14.1% [at 6.55 µM] | activity change, negative = cytotoxicity [9] -0.479% [at 6.55 µM] | activity change, negative = cytotoxicity [10] 20.9% [at 6.55 µM] | activity change, negative = cytotoxicity [11] 0.14% [at 6.55 µM] | activity change, negative = cytotoxicity [12] -2.19% [at 6.55 µM]

COc1ccccc1NC(=O)OCC1CCN(C(=O)OC(C)(C)C)CC1
inactive: Potency [1] | Potency [2] | Potency [3] | Potency [4] | Potency [5] | Potency [6] | Potency [7] | Potency [8] | Potency [9] | Potency [10] | Potency [11] | Potency [12]
